Bioassay records as filed in PubChem.
Apoferritin bind = candidate novel general anesthetic via apoferritin binding | P02791 | apoferritin/1-aminoanthracene competitive binding, fluorescence | Potency, µM (series often up to 77.5 µM), hits mostly inhibitors | actives 0.074% (n = 350,000) | AID 485281; also: nearly all actives have a fitted effect of over 20% in size
Target sequence (P02791 2-175 limits assumed): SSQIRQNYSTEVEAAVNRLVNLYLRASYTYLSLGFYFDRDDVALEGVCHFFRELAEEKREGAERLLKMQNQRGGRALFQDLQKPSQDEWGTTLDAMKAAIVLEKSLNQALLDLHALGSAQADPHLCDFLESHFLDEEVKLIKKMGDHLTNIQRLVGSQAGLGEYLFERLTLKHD
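In PBS, apoferritin at 10 uM is loaded with 1-AMA from a 50% saturated solution. After 10 min of compound exposure at ambient temperature, reduced 535 nm fluorescence indicates probe displacement.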
CCT modulator = modulators of cytosolic chaperonin (CCT/TRiC) activity. AID 651819. purified chaperonin ATPase assay, HTRF ADP detection, 30 min. actives 0.3% (n = 360,000). activity change, % (concentration not given with the values), hits read low; in the data active = activity change below about -30%
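First, chaperonin was dispensed at 40 nM or 20 nM final depending on batch activity. Next, compounds were pinned at 76 uM and ATP added at 10 uM. After 30 min at 37 °C, ADP detection reagents ran 30 min at ambient temperature.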
Mm-Cpn inhibitor = blocks the Methanococcus maripaludis chaperonin Mm-Cpn | purified Mm-Cpn ATPase, ADP Transcreener TR-FRET | Potency, µM (top dose mostly 76.9 µM), usual class: inhibitors | actives 0.031% (n = 330,000) | AID 504842; also: nearly all actives have a fitted effect of over 80% in size
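TR-FRET (320 nm excitation; 590 and 665 nm emission) reports ADP made from 10 uM ATP by 25 nM enzyme; compounds were preincubated 10 min, reaction run 30 min, both at 37°C.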
ERG-DNA inh = ERG Ets/DNA interaction inhibition; P11308; fluorescence polarization, His-ERG Ets domain / labelled DNA; Potency, µM (top dose mostly 76.9 µM), hits mostly inhibitors; actives 0.028% (n = 370,000); AID 624246; active = well fitted inhibition curve with a large enough effect in the polarisation, with a control signal flat; inconclusive = small, poorly fitted or top-dose-only effect, or effect the other way, or a change in a side signal; inactive = no such curve, though single readings can be large or run the other way; the % refers to the polarisation;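 also: polarization taken with two DNA probes labelled with fluorescein and Texas red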
Target sequence (P11308 whole entry, looked up, the tested form may be a part): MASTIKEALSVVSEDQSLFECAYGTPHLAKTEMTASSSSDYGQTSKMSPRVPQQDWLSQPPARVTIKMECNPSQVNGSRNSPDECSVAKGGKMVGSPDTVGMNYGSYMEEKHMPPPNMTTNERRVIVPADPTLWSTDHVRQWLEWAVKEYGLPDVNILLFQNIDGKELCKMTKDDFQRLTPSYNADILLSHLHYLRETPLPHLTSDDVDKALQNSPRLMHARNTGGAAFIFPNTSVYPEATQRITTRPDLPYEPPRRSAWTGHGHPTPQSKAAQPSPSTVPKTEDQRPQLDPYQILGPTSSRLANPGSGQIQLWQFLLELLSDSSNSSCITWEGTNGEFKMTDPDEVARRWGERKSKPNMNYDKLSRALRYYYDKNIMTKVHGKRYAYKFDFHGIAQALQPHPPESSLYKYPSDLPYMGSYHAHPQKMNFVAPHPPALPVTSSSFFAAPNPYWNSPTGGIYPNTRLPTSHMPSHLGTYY
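His-tagged ERG Ets domain (1 uM in the protein solution; 300mM KCl, 50mM Tris-HCl, 1mM EDTA, 1mM DTT, pH 7.5) received compound, then a probe mix of 5 nM fluorescein-DNA and 100nM Texas-615-DNA. Fluorescence polarization was read for both dyes.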
Hits are given with their value. This is a sample that favours compounds with a hit; in the whole collection about 0.39% have one here. Unless noted, calls follow the shape of the dose curve; as a rule, active = well fitted curve in the direction sought with a large enough effect; inconclusive = small, poorly fitted or top-dose-only effect, or another doubt; inactive = no such curve, though single readings can be large; an effect the other way counts as inactive or inconclusive.

Screening Nc1ccccc1SC1CC(=O)N(c2ccc(Cl)c(Cl)c2)C1=O (configuration not stated) returned Apoferritin bind inactive, CCT modulator inactive, Mm-Cpn inhibitor inactive and ERG-DNA inh inactive.
CC1CCN(S(=O)(=O)c2cc(C(=O)N3CCN(c4cccc(Cl)c4)CC3)n(C)c2)CC1 was read as Apoferritin bind inactive and ERG-DNA inh inactive.
CCOC(=O)c1ccc(NC(=O)C23CCC(C)(C(=O)O2)C3(C)C)cc1 (configuration not stated) was read as Apoferritin bind inactive, CCT modulator -38.2, Mm-Cpn inhibitor inactive and ERG-DNA inh inactive.
`O=C(NNC(=O)C12CC3CC(CC(C3)C1)C2)c1ccccc1F` gave Apoferritin bind inactive, CCT modulator -45, Mm-Cpn inhibitor inactive and ERG-DNA inh inactive.
For Cc1ccc(-c2nnn(CC(=O)N(CCN3CCOCC3)C(C(=O)NC(C)(C)C)c3ccco3)n2)cc1 (configuration not stated) the results were Apoferritin bind inactive, CCT modulator -63.3, Mm-Cpn inhibitor inactive and ERG-DNA inh inactive.
Screening CCOC(=O)Cn1nnnc1CN(Cc1cccs1)Cc1cc2cc(C)ccc2[nH]c1=O returned Apoferritin bind inactive, CCT modulator -30.9, Mm-Cpn inhibitor inactive and ERG-DNA inh inactive.
For N#Cc1ccc(OCC(=O)OCC(=O)c2ccc[nH]2)cc1 the results were CCT modulator inactive, Mm-Cpn inhibitor inactive and ERG-DNA inh inactive.
Screening COc1cccc(C2=Nn3c(nnc3-c3cccc(OC)c3OC)SC2)c1 returned Apoferritin bind inactive.
Screening Cc1ccc(CNC(=S)N(C)C)cc1 returned Apoferritin bind inactive, CCT modulator inactive, Mm-Cpn inhibitor inactive and ERG-DNA inh inactive.
For COc1ccc(CCN2CCC[C@H](CN3CCc4cc(OC)c(OC)cc4CC3=O)C2)cc1OC the results were Apoferritin bind inactive.
COc1ccc(-c2noc(-c3ccc(N4CCCC4)c([N+](=O)[O-])c3)n2)cc1 was read as Apoferritin bind inconclusive and ERG-DNA inh inactive.
For CN(C)c1ccc(-c2[nH][nH]c(=O)c2NC(=O)c2ccccn2)cc1 the results were CCT modulator -35.5.
Clc1ccc(N2CCN(c3ncnc4c3nc3n4CCCC3)CC2)cc1 was read as Apoferritin bind inactive and ERG-DNA inh inactive.
Screening NC(=S)NN=C1CCSCC1 returned CCT modulator -33.5 and ERG-DNA inh inactive.
`O=C(COC(=O)c1cc(=O)[nH]c2ccccc12)NCc1ccccc1` gave CCT modulator inactive, Mm-Cpn inhibitor inactive and ERG-DNA inh inactive.
Screening CN(C)CCCN(C(=O)COc1ccc(Cl)cc1)c1nc2cc3c(cc2s1)OCCO3 returned CCT modulator inactive, Mm-Cpn inhibitor inactive and ERG-DNA inh inactive.
For CCC[C@H](NC(=O)[C@H](Cc1ccc(O[S+](=O)([O-])O)cc1)NC(=O)OC(C)(C)C)C(=O)NCC(=O)N[C@@H](Cc1c[nH]c2ccccc12)C(=O)N[C@@H](CCC)C(=O)N[C@@H](CC(=O)OCCc1ccccc1)C(=O)O the results were Apoferritin bind inactive.
`Cc1ccc(NC(=O)CCN2C(=O)C3CCCCC3C2=O)cc1[N+](=O)[O-]` (configuration not stated) gave CCT modulator -52.7, Mm-Cpn inhibitor inactive and ERG-DNA inh inactive.
Cn1c(CN2CCCCC2)nc2cc(NC(=O)c3ccc(Cl)cc3)ccc21 was read as Apoferritin bind inactive, CCT modulator -47.6, Mm-Cpn inhibitor inactive and ERG-DNA inh inactive.
CN(C)CCCCOc1ccc(Br)cc1Cl was read as Apoferritin bind inactive, CCT modulator -58.6, Mm-Cpn inhibitor inactive and ERG-DNA inh inactive.
Screening CCCc1nnc(SCC(=O)O)n1/N=C/c1ccc2c(c1)OCO2 returned Apoferritin bind inactive, CCT modulator -63.0 and Mm-Cpn inhibitor inactive.
`C/C(N)=C(/C#N)C(=O)COC(=O)CC1CCCC1` gave Apoferritin bind inconclusive, CCT modulator inactive, Mm-Cpn inhibitor inactive and ERG-DNA inh inactive.
COC(=O)CSCc1nc2ccccc2[nH]c1=O was read as Apoferritin bind inactive, CCT modulator -33, Mm-Cpn inhibitor inactive and ERG-DNA inh inactive.
N#Cc1ccc(OCC(=O)OCC(=O)c2ccccc2)cc1 was read as CCT modulator -33, Mm-Cpn inhibitor inactive and ERG-DNA inh inactive.
NC(=O)C1CCN(C(=O)c2ccc3ncsc3c2)CC1 was read as CCT modulator inactive.
COc1ccc(CSc2nnc(Cc3sc(-c4ccccc4)nc3-c3ccccc3)o2)cc1 was read as Apoferritin bind inactive, CCT modulator inactive, Mm-Cpn inhibitor 35.5µM and ERG-DNA inh inactive.
CCOC(=O)C(=O)Nc1ccc(F)cc1 was read as Apoferritin bind inactive, CCT modulator -84, Mm-Cpn inhibitor inactive and ERG-DNA inh inactive.
Screening Cc1cc(C)c(S(=O)(=O)N2CCN(S(=O)(=O)N3CCC(C)CC3)CC2)c(C)c1 returned Apoferritin bind inactive, CCT modulator -49, Mm-Cpn inhibitor inactive and ERG-DNA inh inactive.
Screening CC1CCC(NC(=O)COc2ccc(C(=O)c3ccccc3)cc2)CC1 (configuration not stated) returned Apoferritin bind inactive, CCT modulator -45, Mm-Cpn inhibitor inactive and ERG-DNA inh inactive.
COc1ccc(CNC(=O)CN(C(=O)c2csnn2)c2ccc(F)cc2)cc1 was read as Apoferritin bind inactive, CCT modulator inactive, Mm-Cpn inhibitor inactive and ERG-DNA inh inactive.
O=c1nc(SCc2c(F)cccc2Cl)nc(-c2ccccc2)[nH]1 was read as Apoferritin bind inactive, CCT modulator -31.0, Mm-Cpn inhibitor inactive and ERG-DNA inh inactive.
Screening CCN(CC)c1nc(-c2ccccc2)ncc1S(=O)(=O)c1ccc(C)cc1 returned Apoferritin bind inactive, CCT modulator inactive, Mm-Cpn inhibitor inactive and ERG-DNA inh inactive.
